# Source: ChEMBL document CHEMBL1961873, “Compounds: GSK PKIS; Assays: Nanosyn kinase panel” (2012)
# Biological target: MAP kinase-interacting serine/threonine-protein kinase 1 (Homo sapiens) (UniProt Q9BUB5)
# Settings: at 1 µM
# 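Note: each value is an averaged percent inhibition of MKNK1.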
# Sequence of MAP kinase-interacting serine/threonine-protein kinase 1 (Homo sapiens) (Q9BUB5 whole entry, looked up): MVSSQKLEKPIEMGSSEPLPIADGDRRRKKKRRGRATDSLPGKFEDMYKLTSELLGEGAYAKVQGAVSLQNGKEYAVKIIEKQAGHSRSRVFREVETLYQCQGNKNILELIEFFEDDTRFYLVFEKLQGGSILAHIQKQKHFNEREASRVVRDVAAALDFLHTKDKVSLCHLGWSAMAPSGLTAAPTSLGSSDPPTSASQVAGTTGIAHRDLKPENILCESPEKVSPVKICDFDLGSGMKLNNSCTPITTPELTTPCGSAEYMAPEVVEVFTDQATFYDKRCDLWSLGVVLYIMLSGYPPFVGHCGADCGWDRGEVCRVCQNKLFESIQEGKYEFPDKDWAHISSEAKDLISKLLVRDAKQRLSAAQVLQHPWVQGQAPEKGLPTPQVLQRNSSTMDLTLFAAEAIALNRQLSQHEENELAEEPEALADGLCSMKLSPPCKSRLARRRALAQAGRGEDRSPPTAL
row,SMILES,inhibition [%]
1,CCc1nn2ncccc2c1-c1ccnc(NC2CC2)n1,17.9
2,COC(=O)c1sc(-n2cnc3cc(OC)c(OC)cc32)cc1OCc1ccccc1C(F)(F)F,3.3
3,[O-][S+]1CCN(Cc2ccc(-c3ccc4ncnc(Nc5ccc(OCc6cccc(F)c6)c(Cl)c5)c4c3)o2)CC1,6.2
4,CCn1c(-c2nonc2N)nc2c(C#CC(C)(C)O)ncc(OC3CCNCC3)c21,2.25
5,CC(C)(CO)CNC(=O)c1ccc2c(c1)/C(=N/Nc1ccc(S(N)(=O)=O)cc1)C(=O)N2,3.37
6,CCCN1CCC(c2ccc(Nc3nc(Nc4cc(F)ccc4C(N)=O)c4cc[nH]c4n3)c(OC)c2)CC1,10.7
7,COc1ccc(-c2cc(-c3c[nH]nc3-c3ccccn3)ccn2)cc1,7.19
8,COc1ccc(-c2cc3c(N)ncnc3o2)cc1,2
9,COC(=O)Nc1nc2ccc(S(=O)(=O)c3ccc(NC(=O)Nc4cc(C(F)(F)F)ccc4F)cc3)cc2[nH]1,1.87
10,Fc1ccc(-c2nn3ccccc3c2-c2ccncc2)cc1,3.36
11,CN1CCC(n2cnc(-c3ccc(F)cc3)c2-c2ccnc(N)n2)CC1,41.2
12,COc1cccc(-n2ncc3c(N/N=C/c4ccc(F)cc4)ncnc32)c1,17.5
13,Fc1cccc(COc2ccc(Nc3ncnc4sc(-c5ccco5)cc34)cc2Cl)c1,10.1
14,Fc1ccc(-c2cc(-c3c[nH]nc3-c3ccccn3)ccn2)cc1,10.4
15,CCCN(CCS(C)(=O)=O)Cc1ccc(-c2ccc3ncnc(Nc4ccc(OCc5cccc(F)c5)c(Cl)c4)c3c2)o1,9.77
16,COc1cccc(-c2c[nH]c3c(N/N=C/c4ccncc4)ncnc23)c1,57.1
17,CC1=C(C(=O)Nc2cc(Cl)c3[nH]ncc3c2)C(c2ccc(C(F)(F)F)cc2)CC(=O)N1 (centres undefined),7.79

row,SMILES,inhibition [%]
1,CS(=O)(=O)CCNCc1coc(-c2ccc3ncnc(Nc4ccc(OCc5ccccc5)cc4)c3c2)c1,9.67
2,CCn1c(-c2nonc2N)nc2cnc(Oc3cccc(NC(=O)c4ccc(N(C)C)cc4)c3)cc21,11.5
3,CNC(=O)c1cc(-c2ccc(F)cc2)cc(-c2ccc(S(=O)(=O)N3CCCC3)cc2)c1N,0.76
4,O=S(=O)(CCNCc1ccc(-c2ccc3ncnc(Nc4ccc(OCc5cccc(F)c5)c(Cl)c4)c3c2)o1)c1ccccc1,5.96
5,N#Cc1c(NC(=O)c2ccc(F)cc2)sc2c1CCCC2,1.91
6,CNC(=O)c1cccc(C#Cc2cncnc2Nc2ccc(OCc3cccc(F)c3)c(Cl)c2)c1,26.2
7,CCn1c(-c2nonc2N)nc2c(C#CC(C)(C)O)nc(OC[C@H](N)c3ccccc3)cc21,2.97
8,Nc1ncc(-c2cccc(S(N)(=O)=O)c2)c2scc(-c3ccc(F)c(Cl)c3)c12,4.48
9,c1ccc(COc2ccc(Nc3ncnc4ccc(-c5ccco5)cc34)cc2)cc1,5.5
10,N#Cc1c(NC(=O)CN2CCOCC2)sc2c1CCCC2,6.68
11,NS(=O)(=O)c1ccc(N/N=C2\C(=O)Nc3ccc4ncccc4c32)cc1,19.4
12,O=C(O[C@H]1CN[C@H](C#Cc2cc3ncnc(Nc4ccc(Cc5ccccc5)cc4)c3s2)C1)N1CCOCC1,7.67
13,CC(=O)Nc1cccc(C#Cc2cncnc2Nc2ccc(OCc3cccc(F)c3)c(Cl)c2)c1,15.4
14,Cc1cccc(Nc2ncc(-c3ccccc3)o2)c1,1.76
15,FC(F)(F)c1cccc(-c2nn3ncccc3c2-c2ccnc(Nc3ccc4c(c3)OCCO4)n2)c1,3.33
16,CCNC(=O)O[C@H]1CN[C@H](C#Cc2cc3ncnc(Nc4ccc(OCc5cccc(F)c5)c(Cl)c4)c3s2)C1,4.73
17,CNC(=O)c1cncc(/C=C/c2ccccc2Cl)c1,23.1
